Reference: PubChem BioAssay AID1645870 (National Center for Advancing Translational Sciences (NCATS), 2021)
Values joined by “and” are separate entries in the source; they are usually repeats but may differ in a detail not shown here. Identical values can stand only once. About 1,500 (2.5%) of roughly 59,000 compounds were called active. Another 10% or so got no clear call; they are omitted. Calls follow the shape of the dose curve; as a rule, active = well fitted inhibition curve with a large enough effect; inconclusive = small, poorly fitted or top-dose-only effect; inactive = flat fitted curve, though single readings scatter. The sample as a whole holds a higher share of actives than the screen did. Some structures have more than one record in an assay (separate samples or runs), and their calls can disagree.

The molecules below were run against N-terminal Xaa-Pro-Lys N-methyltransferase 1 (Homo sapiens) (UniProt Q9BV86) (assay: Primary qHTS for Inhibitors of N-terminal methyltransferase 1 (NTMT1): MTaseGlo Assay). Details: NTMT1 MTase-Glo SAH luminescence, purified enzyme; series mostly up to 114 µM; activity change, negative = inhibition: at the top concentration.
Description: Assay Submitter (PI): Rong Huang Ph.D.
Purdue University, West Lafayette, IN 47907
The N-terminal methytransferase 1 is the first methyltransferase that methylates protein alpha-N-amines and plays an important role in regulating cell mitosis, chromatin interactions and DNA repair. It is observed to be over-expressed in various cancer patient tissues like malignant melanoma and colorectal cancer tissues. Knockdown of NTMT1 in cancer cells causes cell mitotic defects and enhances sensitivity to DNA damaging chemotherapeutics. […] These critical cellular processes in which NTMT1 is implicated, coupled with emerging links to cellular dysfunction, strengthen the inference that NTMT1 is a compelling novel anticancer target. Progress have been made in understanding the molecular properties of NTMT1 and the biological consequences of protein alpha-N-terminal methylation, but there are no specific small molecule probes available for NTMT1 to fully characterize its MTase activity. To address this unmet need, a panel of assay is created and established to enable quantitative high-throughput screening (qHTS) for novel, potent, and selective small molecule NTMT1 inhibitors. Two orthogonal qHTS that use different reagents (ThioGlo vs. MTaseGlo) are developed for primary robotic screening against the NCATS chemical library of more than 400,000 small molecules. Identified inhibitors are reacquired, validated, and further characterized.
MTaseGlo Assay is a luminescence screen that measure the activity of methyltransferases based on the reaction product S-adenosyl homocysteine (SAH). The substrate SAM is converted to SAH upon enzyme activation. MTase-Glo reagent and detection solution convert SAH to ATP and measure the light from the luciferase reaction.
Materials: NTMT1 enzyme, substrate SPKRIA, control peptide RCC1-6 is provided by the Huang laboratory.
SEQUENCE No. (e.g., 1, 2, 3, etc.); […] (e.g., Cells, Incubation, Reagent, etc.); VALUE; DESCRIPTION
1; Enzyme; 3 uL; Dispense enzyme mixture (final concentrations of 125 nM NTMT1 and 100 uM SAM) into Greiner 1536-well white / solid bottom assay plate (Greiner Bio One, Monroe, NC).
2; Compounds; 23 nL; Compounds and controls were transferred via a Kalypsys Pin Tool (Wako USA) equipped with a 1536-slotted pin array (Wako Automation, Richmond, VA)
3; Incubation; 15 min; Incubate at room temperature
4; Substrate; 1 uL; Dispense 1 uL of substrate at final concentration of 1 uM. Buffer solution was dispensed in control wells. The assay plate was covered with metal lids.
5; Incubation; 30 min; Incubate at room temperature, protected from lights.
6; Reagent; 1 uL; Dispensed 5x MTase-Glo detection reagent (R) into the assay plate. The plate was covered with metal lids.
7; Incubation; 30 min; Incubate the assay plates at room temperature in the dark to allow for SAH to be converted to ADP.
8; Reagent; 5 uL; Dispense 5 uL of 1x MTase-Glo Detection Solution (R) to allow for ADP to be converted to ATP which was then detected with a luciferase reaction.
9; Centrifuge; 15 sec; Centrifuge the assay plate for 15 seconds at 1000 RPM.
10; Incubation; 30 min; Assay plates were incubation at room temperature in the dark.
11; Detection; Luminescence; Plates were read on ViewLux detector (PerkinElmer). Data were normalized to no-enzyme (0% activity) and no-inhibitor (DMSO; 100%) controls, and the resulting percent inhibition data were fitted to a 4-parameter Hill equation using GraphPad Prism.
Also: nearly all actives have a fitted effect of over 65% in size.
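For activity change, negative = inhibition in this document: plate controls were DMSO vehicle for no effect and no enzyme for full effect.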
Potency is read from the fitted curve at half-maximal effect.

Sequence of N-terminal Xaa-Pro-Lys N-methyltransferase 1 (Homo sapiens) (Q9BV86 whole entry, looked up): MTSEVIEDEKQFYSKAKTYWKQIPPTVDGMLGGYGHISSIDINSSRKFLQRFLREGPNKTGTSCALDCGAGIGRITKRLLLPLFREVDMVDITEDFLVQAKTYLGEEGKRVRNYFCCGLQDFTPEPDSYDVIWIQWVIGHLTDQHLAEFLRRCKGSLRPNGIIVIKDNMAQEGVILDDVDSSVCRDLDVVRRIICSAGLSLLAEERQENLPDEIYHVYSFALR

Question: For CC(C)=CCC[C@](C)(O[C@@H]1O[C@H](CO[C@@H]2O[C@H](CO)[C@@H](O)[C@H](O)[C@H]2O)[C@@H](O)[C@H](O)[C@H]1O)[C@H]1CC[C@]2(C)[C@@H]1[C@H](O)C[C@@H]1[C@@]3(C)CC[C@H](O[C@@H]4O[C@H](CO)[C@@H](O)[C@H](O)[C@H]4O[C@@H]4O[C@H](CO)[C@@H](O)[C@H](O)[C@H]4O)C(C)(C)[C@@H]3CC[C@]12C, which “activity change, negative = inhibition” value is on record?
Answer: Its value is -4.41% [at 57.5 µM] (inactive).

Question: How did the “activity change, negative = inhibition” value turn out when O=C(CSc1ncc(CO)n1Cc1ccc(F)cc1)NCc1ccco1 was run?
Answer: The value was -0.0712% (inactive).

Question: Which “activity change, negative = inhibition” value does the source give for Cc1c(Cl)cccc1S(=O)(=O)Nc1nc(CCN2CCOCC2=O)cs1 here?
Answer: The value was 1.44% (inactive).

Question: For Cc1ccc(OCCn2c(CCNC(=O)c3ccccc3C(F)(F)F)nc3ccccc32)cc1, which “activity change, negative = inhibition” value is on record?
Answer: Its value is 7.93% (inactive).

Question: Which “activity change, negative = inhibition” value does the source give for O=C(Nc1ccc2ccccc2c1)Nc1nnc(-c2ccc(O)cc2)s1 here?
Answer: The value was 2.75% (inactive).

Question: Which “activity change, negative = inhibition” value does the source give for Cc1c(C)n(Cc2ccc(Cl)cc2)c2ccc(C(=O)N3CCN(c4ccccc4F)CC3)cc12 here?
Answer: Its value is 13% (inactive).

Question: O=C(Nc1nc2c(s1)CCCC2)c1ccccc1F was tested. Which Potency did it give?
Answer: The Potency was 35.5 µM (active).

Question: Which “activity change, negative = inhibition” value does the source give for O=C(NCCc1nc2ccccc2n1CCOc1cccc(Br)c1)C1CCCCC1 here?
Answer: The value was -15.1% [at 57.5 µM] (inactive).

Question: How did the Potency turn out when COc1ccccc1-c1c[nH]c2ncc(-c3cncc(C(=O)N(C)C)c3)cc12 was run?
Answer: Its Potency is 39.8 µM (active).

Question: With Cc1ccc(Nc2c(-c3ccc(C)s3)nc3ccccn23)cc1 as the molecule, how does the “activity change, negative = inhibition” value read?
Answer: Its value is 0.942% (inactive).

Question: How did the Potency turn out when CC(C)C(=O)Nc1nc2c(s1)CC(C(C)(C)C)CC2 (configuration not stated) was run?
Answer: The Potency was 79.4 µM (active).

Question: How did the “activity change, negative = inhibition” value turn out when COc1ccc(NC(=O)c2cnn3c(-c4ccccc4)cc(C)nc23)cc1 was run?
Answer: Its value is 0.228% (inactive).

Question: For N#Cc1nc(Nc2cccc(Cl)c2)nc(NC2CCCC2)n1, which “activity change, negative = inhibition” value is on record?
Answer: The value was -4.66% (inactive).

Question: How did the “activity change, negative = inhibition” value turn out when COc1cccc(C2c3c(ncn(-c4cccc(Br)c4)c3=N)Oc3ccc4ccccc4c32)c1 (configuration not stated) was run?
Answer: Its value is 6.03% (inactive).

Question: For Cc1ccc(C(=O)Nc2cccc(C(F)(F)F)c2)cc1Nc1nc(-c2cccnc2)nc2c1cnn2C, which Potency is on record?
Answer: The Potency was “inactive and 21.5 µM (active)”.

Question: How did the “activity change, negative = inhibition” value turn out when CC(C)c1ccccc1SC1=NS(=O)(=O)c2ccccc21 was run?
Answer: Its value is -1.75% (inactive).

Question: For O=C1CCc2cc(S(=O)(=O)Nc3cccc(Oc4ccccc4)c3)ccc2N1, which “activity change, negative = inhibition” value is on record?
Answer: Its value is -1.41% (inactive).

Question: Which “activity change, negative = inhibition” value does the source give for Cc1cc(C(=O)Nc2cccc(C(F)(F)F)c2)c2c(C)nn(-c3cccc(F)c3)c2n1 here?
Answer: The value was -2.97% (inactive).

Question: With CC(=O)c1cccc(-c2ccc(-c3nc4ccccc4c(=O)[nH]3)o2)c1 as the molecule, how does the “activity change, negative = inhibition” value read?
Answer: The value was -12.8% (inactive).

Question: COc1cc(NS(=O)(=O)c2ccc(C)cc2)ccc1C(=O)Nc1nc(-c2ccccc2)cs1 was tested. Which “activity change, negative = inhibition” value did it give?
Answer: The value was 4.46% (inactive).

Question: Which “activity change, negative = inhibition” value does the source give for Oc1ccccc1-c1nc2ccc(Cl)cn2c1Nc1ccc2c(c1)OCCO2 here?
Answer: The value was 8.59% (inactive).

Question: With COc1cc(Nc2nc(-c3ccc(OC)c(OC)c3)nc3ccccc23)cc(OC)c1 as the molecule, how does the “activity change, negative = inhibition” value read?
Answer: Its value is -8.03% (inactive).

Question: O=S(=O)(NCC1CN(S(=O)(=O)c2ccc3c(c2)OCCO3)C1)c1c(F)cccc1F was tested. Which “activity change, negative = inhibition” value did it give?
Answer: The value was 3.97% (inactive).

Question: O=S(=O)(c1ccc2c(c1)OCCO2)N1CCN(S(=O)(=O)c2cc(F)ccc2F)CC1 was tested. Which “activity change, negative = inhibition” value did it give?
Answer: The value was 0.151% (inactive).

Question: Cc1ccc(N[S+](=O)([O-])c2cc3c(cc2N[C@@H](C)CO)NC(=O)CC3)cc1N[C@@H](C)CO was tested. Which “activity change, negative = inhibition” value did it give?
Answer: Its value is -11.2% (inactive).

Question: With COC(=O)c1ccc(NC(=O)c2cc(-c3ccc(C)c(C)c3)nc3ccccc23)cc1 as the molecule, how does the “activity change, negative = inhibition” value read?
Answer: Its value is 4.26% (inactive).

Question: Which “activity change, negative = inhibition” value does the source give for O=[S+]([O-])(c1ccc(OC(F)(F)F)cc1)N1CCN([S+](=O)([O-])c2ccc3c(c2)OCCO3)CC1 here?
Answer: The value was -8.07% (inactive).

Question: For Cn1c2cc(B(O)O)sc2c2cnn(Cc3ccccc3F)c(=O)c21, which “activity change, negative = inhibition” value is on record?
Answer: The value was 17.4% (inactive).

Question: For C(#Cc1cccs1)c1cccnc1, which “activity change, negative = inhibition” value is on record?
Answer: The value was 7.74% [at 57.5 µM] (inactive).

Question: How did the “activity change, negative = inhibition” value turn out when [O-][n+]1onc(-c2ccccc2)c1CO was run?
Answer: The value was -13.1% (inactive).

Question: CCN(CCCNC(=O)c1cc2c(=O)n(CC)c3ccccc3c2s1)Cc1ccccc1 was tested. Which Potency did it give?
Answer: The Potency was 79.4 µM (active).

Question: For Cc1noc(C)c1-c1ccc2ncnc(NCc3ccc(F)c(F)c3)c2c1, which “activity change, negative = inhibition” value is on record?
Answer: Its value is -0.636% (inactive).

Question: With O=C(CSc1nnc(-c2cccc([S+](=O)([O-])N3CCCC3)c2)n1-c1ccccc1)Nc1cccc(C(F)(F)F)c1 as the molecule, how does the “activity change, negative = inhibition” value read?
Answer: Its value is 2.04% (inactive).

Question: CCc1ccc(NC(=O)c2cnn3c(C)cc(-c4ccccc4)nc23)cc1 was tested. Which “activity change, negative = inhibition” value did it give?
Answer: Its value is -14.4% (inactive).

Question: For CCOc1cccc(-c2cc(-c3n[nH]c(=O)n3CC)c3ccccc3n2)c1, which “activity change, negative = inhibition” value is on record?
Answer: Its value is -2.86% (inactive).

Question: For CCN(CC)c1ccc(NC(=O)CN(C)Cc2c(O)ccc3ccccc23)cc1, which “activity change, negative = inhibition” value is on record?
Answer: The value was 12.2% (inactive).

Question: Cc1ccc(C)c(N2CCN(CCCNC(=O)Nc3ccc(Cl)cc3)CC2)c1 was tested. Which “activity change, negative = inhibition” value did it give?
Answer: Its value is -18.2% (inactive).

Question: How did the “activity change, negative = inhibition” value turn out when CCc1ccc(CNC(=O)c2cc3c(=O)n(CC)c4ccccc4c3s2)cc1 was run?
Answer: Its value is -6.25% (inactive).

Question: For NC(=O)C1CCN(c2nc(-c3cccc(F)c3)cs2)CC1, which “activity change, negative = inhibition” value is on record?
Answer: The value was -0.0933% (inactive).

Question: OC1CCC(Nc2nc(-c3ccccc3)nc3[nH]ccc23)CC1 (configuration not stated) was tested. Which “activity change, negative = inhibition” value did it give?
Answer: Its value is -2.56% [at 57.5 µM] (inactive).

Question: Cc1cc(C)n2ncc(C(=O)Nc3ccc(C)c(C)c3)c2n1 was tested. Which “activity change, negative = inhibition” value did it give?
Answer: Its value is 21.6% (inactive).

Question: For COc1cccc(OC2=NS(=O)(=O)c3ccccc32)c1, which “activity change, negative = inhibition” value is on record?
Answer: The value was -0.822% (inactive).

Question: Cc1ccc(OCCn2c(CCNC(=O)Cc3cccc4ccccc34)nc3ccccc32)cc1 was tested. Which “activity change, negative = inhibition” value did it give?
Answer: The value was -12.6% (inactive).

Question: How did the “activity change, negative = inhibition” value turn out when N#Cc1ccc(NC(=O)Nc2nnc(-c3ccncc3)s2)c(Cl)c1 was run?
Answer: The value was 1.48% (inactive).

Question: With Cc1ccc(-n2ncc3c(NCCCn4ccnc4)ncnc32)cc1Cl as the molecule, how does the Potency read?
Answer: The Potency was 44.7 µM (active).

Question: With CCNC(=O)C#Cc1ccc2c(C(=Nc3ccc(CN(C)C)cc3)c3ccccc3)c(O)[nH]c2c1 as the molecule, how does the Potency read?
Answer: The Potency was 31.6 µM (active).

Question: For COc1cc2nc(Nc3ccccc3)nc(NC3CC3)c2cc1OC, which Potency is on record?
Answer: The Potency was 50.1 µM (active).
